Results reported in PubChem BioAssay (NCATS).
Several values for one entry are separate records, joined by “and”; a condition that tells them apart may be missing. Equal values may be shown once. Inconclusive results are not listed. Unmarked numbers belong to inactive results. Activity calls are given as the source filed them. Calls follow the shape of the dose curve; as a rule, active = well fitted cell-killing curve with a large enough effect; inconclusive = small, poorly fitted or top-dose-only effect; inactive = flat fitted curve, though single readings scatter.

Key:
[1] = Cellular viability qHTS for adrenocortical cancer (ACC) cell line SW-13 (AID 1963989); details: SW-13 ACC cells viability, CellTiter-Glo, 48 h; activity (max response): stronger effect = lower value; also: nearly all actives have a fitted effect of over 65% in size;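 as to activity (max response): cells grown in serum-free medium with ITS supplement; % is scaled to controls: 0 for no effect and ±100 for the full control effect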
Procedure, shortened: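 Viability was read as CellTiter-Glo luminescence after 48 h compound treatment (up to 46 uM final) of SW-13 cells grown serum-free; titration curves were fit with a four-parameter logistic model to give IC50 and efficacy.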

[2] = Cellular viability qHTS for adrenocortical cancer (ACC) cell line NCI-H295R (AID 1963990); also: nearly all actives have a fitted effect of over 60% in size
Procedure, shortened: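 CellTiter-Glo ATP luminescence, read 48 h after compound addition, measured viability of NCI-H295R adrenocortical cells grown serum-free with ITS. Final concentrations spanned up to 46 uM. Data normalized to DMSO and doxorubicin, fitted for IC50 and maximal response.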
Potency is read from the fitted curve at half-maximal effect.

Row | Structure (SMILES) | activity (max response) [1] | Potency [2] | Potency [1]
1 | CCOC(=O)c1ccc(O)c(O)c1 | -9.67% | inactive | 
2 | CCS(=O)(=O)N1CCC(C(C)n2c(C)c(C(=O)NCc3c(OC)cc(C)[nH]c3=O)c3ccccc32)CC1 (centres undefined) | -8.74% | inactive | 
3 | CC(C)C[C@H](CC(=O)O)C(=O)N[C@@H](Cc1c[nH]c2ccccc12)C(=O)N[C@@H](C)c1ccccc1 | 0.614% | inactive | 
4 | CN(C)N(C)C(=O)[C@@]1(Cc2ccccc2)CCCN(C(=O)[C@@H](Cc2c[nH]c3ccccc23)NC(=O)C(C)(C)N)C1 | -15.4% | inactive | 
5 | CO[C@H]1C=CO[C@@]2(C)Oc3c(C)c(O)c4c(O)c(c(/C=N/N5CCN(C)CC5)c(O)c4c3C2=O)NC(=O)/C(C)=C\C=C[C@H](C)[C@H](O)[C@@H](C)[C@@H](O)[C@@H](C)[C@H](OC(C)=O)[C@@H]1C | -17.1% | inactive | 
6 | CCCCC(=O)OCC(=O)[C@H]1[C@H](C)C[C@H]2[C@@H]3C[C@H](F)C4=CC(=O)C=C[C@]4(C)[C@@]3(F)[C@@H](O)C[C@@]21C | 5.4% | inactive | 
7 | COCCCc1sc(-c2ccccc2)nc1C(=O)Nc1ccccc1-c1nc2cc(CN3CCCC3)cnc2s1 | -19.6% | inactive | 
8 | O=C(O)c1ccc(O)c2ncccc12 | -6.62% | inactive | 
9 | O=C(CCCCCCCCC#CI)Oc1ccccc1 | -0.224% | 13 µM (active) | 
10 | COc1cc(-c2cn(C)c(=O)c3cnccc23)c(OC)cc1CN(C)C | 19.4% | inactive | 
11 | Cc1cc(C)c(S(=O)(=O)N(CCc2cccc(Br)c2)Cc2ccc(-c3cccc(S(C)(=O)=O)c3)cc2)c(C)c1 | -27.1% | inactive | 
12 | Cc1cccc(Nc2ccccc2C(=O)O)c1C | 8.3% | inactive | 
13 | CN(C)c1ccc(C(=C2C=CC(=[N+](C)C)C=C2)c2ccccc2)cc1 |  | 0.92 µM (active) | 0.82 µM (active)
14 | CCC(C(=O)OCCN1CCOC(c2ccccc2)C1C)c1ccccc1 (centres undefined) | 3.6% | inactive | 
15 | C[C@H](Nc1nc(N[C@H](C)C(F)(F)F)nc(-c2cccc(Cl)n2)n1)C(F)(F)F | -11.6% | inactive | 
16 | CN1CCC(=C2c3ccccc3CCc3cccnc32)CC1 | 5.98% | inactive | 

Row | Structure (SMILES) | activity (max response) [1] | Potency [2] | Potency [1]
17 | CC(=O)Nc1ccc(C(=O)NC(C)(C)C)cc1 | -16.7% | inactive | 
18 | Nc1ccc2cc3ccc(N)cc3nc2c1 |  | 2.59 µM (active) | 6.51 µM (active)
19 | Cc1c(-c2ccccc2)oc2c(C(=O)OCCN3CCCCC3)cccc2c1=O | -7.2% | inactive | 
20 | Cc1c(N)c(=O)n(-c2ccccc2)n1C | -4.39% | inactive | 
21 | CC1(C)O[C@@H]2C[C@H]3[C@@H]4C[C@H](F)C5=CC(=O)C=C[C@]5(C)[C@H]4[C@@H](O)C[C@]3(C)[C@]2(C(=O)CO)O1 | -3.16% and 0.473% | inactive | 
22 | Cc1c(Cn2ccnc2)c2ccccc2n1CCC(=O)O | 15.3% | inactive | 
23 | Nc1nc(OCc2cc(Br)cs2)c2[nH]cnc2n1 | -10.5% | inactive | 
24 | COc1cc(=C2C=c3ccccc3=N2)[nH]/c1=C/c1[nH]c(C)cc1C |  | 7.94 µM (active) | 28.2 µM (active)
25 | C=CCOc1cc(Cl)ccc1C(=O)NCCN(CC)CC | -0.164% | inactive | 
26 | C[C@]1(C(=O)N(CCCC(=O)O)Cc2cccc(Cl)c2)CCN1C(=O)c1csc2ccccc12 | -17.4% | inactive | 
27 | O=C(O)Cc1ccc(CCNS(=O)(=O)c2ccc(Cl)cc2)cc1 | -0.672% | inactive | 
28 | N[C@@H](CCC(=O)O)C(=O)N[C@@H](Cc1c[nH]c2ccccc12)C(=O)O | 9.67% | inactive | 
29 | COc1cc(O)c(C(=O)c2ccccc2)cc1S(=O)(=O)O | 9.22% | inactive | 
30 | Cc1ccc(NC(=O)[C@H]2CCCN(C(=O)c3c(C)cccc3F)[C@H]2c2ccc(NC3CCCC3)cc2)cc1C(F)(F)F | -13.2% | inactive | 
31 | O=C1c2ccccc2CCc2ccccc21 | 4.16% | inactive | 
32 | COc1ccc2c(c1)CC[C@@H]1[C@@H]2CC[C@]2(C)[C@@H](NCCCCCCN3C(=O)C=CC3=O)CC[C@@H]12 | -14.7% | inactive | 
